Experimental data published in ChEMBL document CHEMBL3988442, “University of Dundee, Small-Polar-MMV Screening Library” (2021).
Hit rate of the full screen: of about 48,000 compounds, about 13,000 (27%) showed an effect of 50% or more. The list shows a part of the results.

The compounds below were run on Wolbachia pipientis (assay: Anti-Wolbachia Cell-Based Screen). Conditions: 5 µM.
Assay type: functional
Set-up: scale not given: in the data most compounds retested in dose-response had high values

Compound	Percent Effect
COC(=O)c1ccc(OCC(=O)N(C)Cc2ccsc2)c(OC)c1	0.9882%
Cc1ccc(CN2Cc3nnn(C)c3C(COCC(=O)N(C)C)C2)s1.O=C(O)C(F)(F)F (stereo not given)	83.68%
Cc1ccc(C)c(C(NC(=O)C2CC2)c2cccnc2)c1 (stereo not given)	-2.241%
O[C@H]1[C@H](n2cc(-c3ccccn3)nn2)c2ccccc2C12CCNCC2	-37%
Cc1cc(C)n(CC2CCCCN2CCC(=O)Nc2cc(C)on2)n1 (stereo not given)	105.6%
COc1ccc(N(c2ccccc2)c2ccc(C(=O)O)s2)cc1	119.4%
O=C(NCC1(O)CCc2ccccc2C1)c1cccs1 (stereo not given)	-6.747%
CNC(=O)C1CCCN(c2nc3c(-c4ccccc4)csc3c(=O)[nH]2)C1 (stereo not given)	3.58%
CS(=O)(=O)NC1CCN(Cc2ccc(OCc3ccccn3)cc2)CC1	-10.21%
Cc1cnn(C2CCCN(C(=O)c3ccc(-n4cccn4)nc3)C2)c1 (stereo not given)	95.03%
CCCc1nnnn1Cc1cn2c(C)cccc2n1	-18.43%
Cc1nn(C)c(N2CCOCC2)c1CNCc1ccnn1C	142.8%
O=C(CN1CCc2ccccc21)Nc1ccc(OC(F)F)cc1	-23.08%
COc1ccc(OC)c(S(=O)(=O)NCC2(OC)CCSC2)c1 (stereo not given)	-19.77%
CC(C)(C)NCC(=O)N1CCCC(n2ccnc2)C1 (stereo not given)	-1.533%
CCCN1CCC(CC(=O)NCc2cc(C)nn2C)CC1	-10.83%
Cc1ccccc1CC1(CO)CCCN(c2ncncc2C(C)C)C1 (stereo not given)	2.064%
CCCn1cc(C(=O)n2nc(C)cc2C)c(S(=O)(=O)N2CCSCC2)n1	-15.72%
CNC(=O)CCCNc1cc(C)nc2cc(C)nn12	1.816%
Cc1cc(C)n(CCNCc2cc(-c3ccccc3)c[nH]c2=O)n1	81.59%
OC1(CNc2ccc(Br)cn2)CCSCC1	5.842%
O=C(CC1CC1)N1CC[C@H]2OCC[C@@]2(COc2ncccc2F)C1.O=C(O)C(F)(F)F	5.049%
COC(=O)c1ccc(C(=O)NS(=O)(=O)c2cncc(Br)c2)cc1	-17.99%
CS(=O)(=O)N1CC(c2ccnc(Nc3ccccn3)n2)C1	102.3%
CN(C)C(=O)NCc1nnc2n1CCN(Cc1cccs1)C2	-18.34%

Compound	Percent Effect
Cl.Cl.FC(F)(F)c1cccc(-c2c[nH]c(C3CCCN3)n2)c1 (stereo not given)	-28.55%
Cc1cc(C(=O)N(CCN(C)C)Cc2ccc(Cl)cc2)no1	-11.55%
O=C(O)C(F)(F)F.O=C1CO[C@@H]2CN(C3CCOCC3)C[C@H]2N1Cc1cccc(F)c1	2.353%
CCc1nc(CN2CCCN(C(=O)c3cc(C)on3)CC2)cs1	-3.396%
O=C(C1CCCC1)N1CC(c2nc(Cc3ccccc3)no2)C1	3.47%
O=C(CC1CCCO1)Nc1cccc(N2CCN(CC3CC3)CC2)c1 (stereo not given)	-9.056%
CCOCCCNC(=O)NCc1c(C)nn(C)c1C	102.2%
CNc1cc(C)nc(NC2CCCN(C3Cc4ccccc4C3)C2)n1 (stereo not given)	9.514%
CC(C)CNC(=O)c1ccc2nnc(C3CCN(S(C)(=O)=O)C3)n2c1 (stereo not given)	-4.952%
Cc1cnn(CC2CCCN2CCc2nc3ccccc3c(=O)[nH]2)c1 (stereo not given)	-0.3603%
CC(C)c1cc(C(=O)N2CCNCC2C(=O)NCc2ccncc2)on1 (stereo not given)	-12.97%
CCC1=N[C@@]2(CC[C@@H]3CN(C(=O)Nc4ccc(F)cc4)C[C@@H]32)C(=O)N1	-8.843%
Cn1ncc2c(=O)[nH]c(N3CCCC3c3cccc(Cl)c3)nc21 (stereo not given)	-9.423%
O=C(c1ccco1)N1CC[C@@H]2O[C@H](COCC3CCOCC3)CC[C@@H]21	-18.62%
CCN1CCn2c(C)cnc2C12CCN(C(=O)NC)CC2.O=C(O)C(F)(F)F	106.5%
Cc1ccc(N2CCCC(NC(=O)C(C)(C)C#N)C2=O)cc1 (stereo not given)	-7.395%
Cn1c(N)nnc1SCc1cc(Br)ccc1Cl	-1.725%
CC(NC(=O)NCCNc1cnccn1)c1cccs1 (stereo not given)	5.831%
O=C(Nc1cccc(F)c1)NC1CCN(Cc2ccncc2)CC1	-11.06%
O=C1NCCCCC1NS(=O)(=O)N1CCCCC1 (stereo not given)	30.79%
Cc1nc(Nc2ccccn2)cc(N2CCN(S(C)(=O)=O)CC2)n1	-12.78%
COc1ccccc1-c1nccnc1C1CCN(C(C)=O)CC1	137.3%
Cc1ccc(C(C(=O)NCCN2CCCCCC2)N(C)C)cc1 (stereo not given)	-4.058%
N#Cc1ccccc1N1CCN(C(=O)NCCN2CCOCC2)CC1	-5.749%
O=C(NC1CC1)[C@@H]1C[C@@H]2CCN(Cc3ccccc3)C[C@H]2O1.O=C(O)C(F)(F)F	-0.327%

Compound	Percent Effect
CC(C)(C)c1cnc(CNc2cccc(Cn3cnnc3)c2)o1	-22.9%
Cc1cccc(S(=O)(=O)N2C[C@H]3C[C@H](C(=O)N(C)C)[C@@H](C2)O3)c1	-13.43%
O=C(CC1CCCC1)N[C@H]1CN(Cc2c[nH]cn2)C[C@@H]1C1CC1	-0.5907%
O=C(NCc1ccc(N2CCSCC2)cc1)NCc1cc[nH]n1	-6.382%
Cc1noc(C(C)N2CCC(c3nc4ccccc4[nH]3)CC2)n1 (stereo not given)	-1.749%
CN(C)c1nccc(N(C)Cc2ncnn2C)n1	4.507%
CCc1nc(CN2CCCC(Cn3nc(C)nc3C)C2)no1 (stereo not given)	81.07%
CNC(=O)CC1CCN(Cc2nc(-c3ccc(SC)cc3)oc2C)CC1	-19.45%
Cc1ccc(CC2COCCN(S(C)(=O)=O)C2)nc1 (stereo not given)	84.13%
COc1nn(C)c2c1CCCN(C(=O)c1cnccn1)C2	102.6%
NC(=O)CN1CCN(c2ccnc3c(F)ccc(F)c23)CC1	3.08%
CCN(Cc1cccc(NC(=O)COC)c1)C(C)=O	-0.3601%
CCc1nc(CC(=O)N2CCOCC2c2ncon2)cs1 (stereo not given)	-4.331%
Cc1cc(C(=O)N2C[C@@H](CN3CCCCC3)[C@@H](CO)C2)ccc1O	-7.322%
Cc1cnn(CC(C)NCc2nc(-c3ccco3)no2)c1 (stereo not given)	2.799%
Cc1ccc2c(c1)C(NCc1nccn1Cc1ccccc1)CCCO2 (stereo not given)	-18.78%
O=C(c1ccccc1)N(CC1CC1)c1cccnc1	119.1%
O=C(NC1CCN(c2nccs2)CC1)c1cccs1	-6.975%
Cn1cc(C2CCCN2C(=O)c2cnc(-c3ncccn3)s2)cn1 (stereo not given)	107.5%
CSc1ccc(NCC(=O)NCC2CC2)cc1F	-20.57%
O=C(Cc1cccc(O)c1)NCCCNC(=O)c1cccc(F)c1	107.1%
COc1ccc(CN(C(=O)C(C)SC)c2cnn(C)c2)c(OC)c1 (stereo not given)	-2.56%
CCCc1nnsc1C(=O)N1CCN(CC(O)c2ccco2)CC1.Cl (stereo not given)	-2.42%
CC[C@H](C)[C@H](N)C(=O)N1CC(=O)c2sc(NCc3ccccc3)nc2C1	97.62%
NC(=O)c1cccc(CC2CCN(C(=O)CCCN3CCOCC3)C2)c1 (stereo not given)	-2.023%

Compound	Percent Effect
COCCN1C(=O)CC(c2cccnc2)C12CCN(C)CC2 (stereo not given)	113.4%
CS(=O)(=O)N1CCN2C(=O)N(C3CCOCC3)C[C@H]2C1	-10.83%
Cc1cc(C)n(C(=O)Cn2nc(C)c(I)c2C)n1	66.77%
O=C(Nc1cnccn1)[C@H]1C[C@H]2OCC[C@H]2N(c2ncc(F)cn2)C1	2.565%
Cl.Cn1nc(C2CCCN(Cc3cc(F)ccc3F)C2)c2nccnc21 (stereo not given)	109%
CCN1C(=O)CC(c2cnn(C)c2)C12CCN(C(=O)c1ccc[nH]1)CC2 (stereo not given)	13.05%
Cc1cccc(SC2CCN(C(=O)CCNS(C)(=O)=O)CC2)c1	90.55%
COc1ccccc1CC(C)N(C)S(C)(=O)=O (stereo not given)	9.665%
CC(c1ccccc1)n1c(SCC(=O)O)nnc1-c1ccn[nH]1 (stereo not given)	-4.886%
O=c1n(Cc2ncccn2)nc(C2CCNCC2)n1-c1ccccc1	0.768%
CCN(Cc1nc2c(cnn2C)c(=O)[nH]1)Cc1ccco1	83.36%
CS(=O)(=O)N1CCC(C(=O)Nc2nnc(C(F)(F)F)[nH]2)CC1	11.43%
CC(C)c1noc(CCNC(=O)NCC2COc3ccccc3O2)n1 (stereo not given)	100.4%
Cc1cscc1C(=O)Nc1cc(CSCCO)ccn1	-31.68%
Cc1ncsc1CCC(=O)NC1CCN(Cc2cccs2)CC1	5.127%
Cc1nn(C)c(N(C)C)c1CNC(C)COc1ccc(F)cc1 (stereo not given)	102.4%
CCCS(=O)(=O)N1CCCC1c1cccc(N(C)C)c1 (stereo not given)	5.298%
CNc1cncc(C2CCCN2Cc2ccnc(C)n2)n1 (stereo not given)	94.65%
CCC(CC)CN1CCC2(CCC(=O)N2OCc2ccccc2F)CC1	5.285%
Cc1ncsc1C(=O)NCCCN1CCCCCC1=O	91.19%
CC(C)COC(=O)N1CC(=O)N(Cc2ccco2)CC(O)C1 (stereo not given)	111.6%
CS(=O)(=O)N1CCN(Cc2ccc(F)cc2Br)CC1	0.07282%
O=C(NCCC(=O)N1CCCCCC1)c1c(O)cc(F)cc1F	4.152%
NC(=O)C1CCN(CC(=O)N2CCCC2c2ccsc2)CC1 (stereo not given)	-14.97%
COCC1CN(Cc2cc(C)on2)Cc2cn(CC3CC3)nc21 (stereo not given)	-5.451%
